# Source: PubChem
# Tgondii IFNg – T. gondii growth inhibition with IFN-gamma, primary screen, cell-based | AID 1259416, 2018 | 69,000 compounds, 3.8% hits | Toxoplasma gondii growth in IFN-gamma-treated host cells; hits give low values | activity change, negative = inhibition, % (concentration not given with the values); in the data active = activity change below about -70%, passing the limit was not always enough;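 note: host cells are HeLa cells infected with Toxoplasma gondii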
# Starred values were filed as active, the others as inactive; i = inactive; ! = repeats disagree. Shown is part of a subset that was picked to be rich in hits.
SMILES,Tgondii IFNg
COc1ccc2c(c1)NC1(CCN(C(=O)Nc3ccc(C)cc3)CC1)c1cccn1-2,369
O=c1c(Cl)c(-n2cccn2)cnn1-c1ccc(Cl)cc1Cl,56
CCc1ccc(CNC(=O)c2nc(Nc3cccc(C)c3)c3ccccc3n2)cc1,-98*
Cc1ccc(F)cc1NC(=O)Cn1ncc2c(N3CCN(c4ccccn4)CC3)ncnc21,-55
COCCn1c(C(=O)NCCCN2CCOCC2)cc2c1c1ccccc1n2C,0
CCN1c2cc(C)ccc2-n2cccc2C12CCN(C(=O)NCc1ccco1)CC2,42
COc1ccc(NC(=O)c2nnn(Cc3nc(-c4ccc(OC(C)C)cc4)oc3C)c2C)c(OC)c1,-38
O=C(Nc1ccncc1)C12CC3CC(CC(C3)C1)C2,-47
COc1cccc(CNC(=O)Nc2ccc(-c3nc(-c4ccccc4)co3)cc2)c1,72
O=S(=O)(N1CCOCC1)N1CCN(Cc2cnn(C3CCCCC3)c2)CC1,-1
Cc1ccccc1Nc1nnc(-c2ccccc2)c(-c2ccccc2)n1,15
O=C(NCc1ccccc1)c1ccc2nc(-c3ccsc3)c(-c3ccsc3)nc2c1,57
CCc1nc(-c2nccn2CCCn2ccnc2)c(C)[nH]1,-35
CCc1ccccc1NC(=O)c1c(O)c2cccnc2[nH]c1=O,60
O=C(c1cscn1)N1CC[C@@H]2[C@H]1CCN2Cc1ccoc1,-29
COCC(=O)N1CCc2c([nH]c3ccccc23)C1c1ccc(F)cc1 (stereo not given),410
CC(C)(C)c1ccc(/C=C/C(=O)Nc2ccc3c(c2)OCCO3)cc1,-73*
Cc1ccc(-c2nc(C(=O)N3CCCCC3c3cccnc3)c3n2CCCCC3)cc1 (stereo not given),105
CCN1CC[C@@]2(CN(C(=O)C3CCOCC3)C[C@H]2c2ccccc2)C1=O,-11
CCn1c(=O)[nH]c2cc(Cl)c(Cl)cc21,-84*!
COc1cc(C2c3c([nH]c(=O)[nH]c3=O)Nc3ccc4ccccc4c32)ccc1OC(C)=O (stereo not given),-112*
FC(F)(F)c1cc(Oc2ccccc2)ncc1-c1nnc(-c2ccccc2Cl)o1,-59
CN(C)C(=O)COCC1CN(Cc2ccncc2)Cc2ccnn2C1 (stereo not given),6
Cc1cccnc1-c1ccc2c(c1)CC(CNC(=O)/C=C/c1ccc(F)cc1F)O2 (stereo not given),-50
COc1ccc(C(=O)O/N=C2/C(=O)N(C)c3ccccc32)cc1,-100*
SMILES,Tgondii IFNg
FC(F)(F)c1cc(-c2ccc(-c3ccn[nH]3)o2)cc(C(F)(F)F)c1,-106*
CO[C@H]1C(=O)[C@@]2(C)[C@H]([C@@H](OC(=O)c3ccccc3)[C@@]3(O)C[C@H](OC(=O)[C@H](O)[C@@H](NC(=O)OC(C)(C)C)c4ccccc4)C(C)=C1C3(C)C)[C@]1(OC(C)=O)CO[C@@H]1C[C@H]2OC,-79*
O=C(CCC1N=C2c3ccccc3N=C(SCc3cc(=O)n4ccccc4n3)N2C1=O)NCc1cccs1 (stereo not given),14
CC(=O)Nc1cc(OC(C)=O)c2nonc2c1OC(C)=O,-75*
c1ccc(-c2nnn3c2COC(CNCc2ccsc2)C3)cc1 (stereo not given),-48
Clc1ccc(C2(c3ccc(-c4cn[nH]c4)cc3)CCNCC2)cc1,-72*
COc1cc(NC(=S)NC(=O)c2cccs2)ccc1NC(=O)C(C)C,51
CC1CCCN(c2ncc(-c3ccc4c(c3)OCO4)c(-c3cccnc3)n2)C1 (stereo not given),-31
CC(=O)c1cccc(NC(=S)Nc2ccc(F)cc2)c1,27
Cc1oc(-c2ccc(C(=O)NCCC(C)C)cc2)nc1CN1CCc2ccccc21,64
CCc1ccc(CNC(=O)Cn2ncc3c(N4CCCCC4)ncnc32)cc1,168
CC[C@@H](C(=O)O)C1CC[C@H](C)C([C@@H](C)[C@H](O)[C@H](C)C(=O)[C@H](CC)C2O[C@]3(C=C[C@@H](O)[C@]4(CC[C@@](C)(C5CC[C@](O)(CC)[C@H](C)O5)O4)O3)[C@H](C)C[C@@H]2C)O1 (stereo not given in full),-79*!
Cc1ccc(NC(=O)N(Cc2ccco2)Cc2cc3cc4c(cc3[nH]c2=O)OCCO4)cc1,-5
Cc1nn(C(=O)Nc2cccc(Cl)c2)c(C)c1Cc1csc2ccc(Cl)cc12,-85*
Cc1nc(N2CCN(c3cc(=O)[nH]nc3-c3ccccc3)CC2)c2cnn(C)c2n1,-84*
CO[C@H]1CCN(C(=O)c2ccno2)[C@H]1Cc1cnn(C)c1,344
CCN1CC2CCCC(C1)C2CC(=O)Nc1cccc(F)c1 (stereo not given),2
COc1cccc(-c2nc3c(s2)CN(S(=O)(=O)c2cccc(C)c2)CC3)c1,-105*
CCCN1C(=O)CCc2cc(NC(=O)c3ccc(C(C)C)cc3)ccc21,-106*
O=C(Cn1ncc2c(N3CCCC3)ncnc21)Nc1ccc(Cl)cc1F,-39
Cn1ncc2c(NCc3cc(C(C)(C)C)n[nH]3)nc(C(C)(C)C)nc21,-75*
C1=CC[C@H]2CN(c3ncnc4[nH]ccc34)C[C@H]2C1,-53
Cc1nc2ccc(NC(=O)NC(=O)c3ccccc3Cl)cc2o1,-20
COc1ccc(S(=O)(=O)Nc2ccc3c(c2)C(=O)N([C@@H](C)CO)C[C@@H](C)[C@H](CN(C)Cc2ccc(C(F)(F)F)cc2)OCCCC[C@H](C)O3)cc1,-90*
O=C(NCCc1c[nH]c2ccccc12)c1cccnc1,40
SMILES,Tgondii IFNg
O=C(O)CCCn1cc(NC(=O)COc2ccc3ccccc3c2)cn1,12
O=S(=O)(Cc1ccccc1)N1CC2CN(Cc3cccc(Cl)c3)CC2C1 (stereo not given),-21
Cc1oc(C2CCN(C(=O)Nc3cccc(F)c3C)CC2)nc1C(=O)N1CCCC1,-81*
Cn1nnnc1SCC(=O)N=C1NC(=O)CS1,7
NC(=O)c1cc(-c2ccccc2)sc1NC(=O)c1cccs1,-83*
CCS(=O)(=O)N1CCN(c2nnc(-c3cccs3)c(-c3cccs3)n2)CC1,174
CC(C)Oc1ncnc2c1CCN(C(=O)c1cscn1)CC2,-7
CC(C)Oc1ncnc2c1CCN(S(=O)(=O)C1CC1)CC2,-26
COc1ccc(-c2ccc(C3[C@@H]4CN(C(=O)c5ccc(F)cc5)C[C@H]3N4)cc2)cc1 (stereo not given in full),30
CCc1ccc(S(=O)(=O)N2CCc3nc(-c4ccc(OC)c(OC)c4)sc3C2)cc1,21
CN1CC[C@]2(CN(Cc3nccn3C)C[C@H]2c2ccccc2)C1=O,-27
COc1ccc(C)cc1N1CC(C(=O)NCCc2nc3cc(C)c(C)cc3[nH]2)CC1=O (stereo not given),7
CCN1C(=O)CCc2cc(NS(=O)(=O)Cc3cccc(Cl)c3)ccc21,-34
CCn1nnc2c1C(COC)CN(Cc1ccoc1)C2 (stereo not given),-14
Cc1ccc2nc(-c3ccc(-c4ccccc4)s3)cn2c1,80
Cc1ncc(C(=O)N2CCCC(CCc3ccc(F)cc3)C2)s1 (stereo not given),-14
CN1CCN(S(=O)(=O)c2ccc(C(=O)NC3CCCCC3)cc2)CC1,-6
CC1CN(CC(=O)NCc2ccc3c(c2)OCO3)Cc2cc(Cl)ccc2O1 (stereo not given),3
CN1CCOCC12CCN(c1ccccc1F)CC2,-23
Cc1ccc(C(C)NC(=O)CNCC(C)(C)CO)cc1 (stereo not given),-4
COC(=O)c1sc(SC)c(S(=O)(=O)c2ccc(Cl)cc2)c1C,-6
c1ccc2c(Cc3c[nH]c4ccccc34)c[nH]c2c1,10
CCCc1cc(C(=O)N2CCc3cc(OC)c(OC)cc3C2)n[nH]1,5
